Inconclusive results are not listed. Active and inactive are the calls of the source. Rule for the calls: active = hit-call score of the fitted dose curve at least 0.9, where 1 is the maximum; inconclusive = response in the unintended direction; inactive = score below 0.9.
Key:
[1] = TOX21_p53_BLA_p2_viability: Viability Assessment in the Tox21 HCT-116 p53 Agonism Beta-lactamase Assay, Phase 2 (AID 2283591);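 note: compound exposure lasted 16 h at 37 °C; actives lower the ATP signal meaning cytotoxicity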
Method in brief: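 HCT116 p53-bla cells, 4000/well, dosed after 5 h plating (217-fold dilution of DMSO stocks) and incubated 16 h at 37C. Viability taken as cellular ATP by CellTiter-Glo luminescence after 30 min RT; signal loss marks cytotoxicity.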

[2] = molecular target: Cellular tumor antigen p53 (Homo sapiens) (UniProt P04637); assay: TOX21_p53_BLA_p2_ratio: Tox21 HCT-116 p53 Agonism Beta-lactamase Assay, Ratio, Phase 2 (AID 2283592)
Sequence of Cellular tumor antigen p53 (Homo sapiens) (P04637 whole entry, looked up): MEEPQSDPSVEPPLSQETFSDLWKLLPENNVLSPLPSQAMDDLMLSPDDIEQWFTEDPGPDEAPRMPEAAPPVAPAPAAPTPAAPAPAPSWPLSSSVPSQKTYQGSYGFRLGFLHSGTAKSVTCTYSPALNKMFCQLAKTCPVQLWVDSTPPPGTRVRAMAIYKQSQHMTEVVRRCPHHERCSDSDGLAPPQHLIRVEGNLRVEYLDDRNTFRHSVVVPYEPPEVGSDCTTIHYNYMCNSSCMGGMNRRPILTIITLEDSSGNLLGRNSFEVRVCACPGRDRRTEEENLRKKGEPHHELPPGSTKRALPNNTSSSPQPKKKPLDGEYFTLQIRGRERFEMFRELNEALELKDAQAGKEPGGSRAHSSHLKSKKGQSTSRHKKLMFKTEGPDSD
Method in brief: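 Ratio endpoint: beta-lactamase cleavage of CCF4-AM, blue (460 nm) over green (530 nm). HCT116 reporter line; 16 h treatment, 37C; substrate 2 h RT.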

[3] = TOX21_p53_BLA_p3_viability: Viability Assessment in the Tox21 HCT-116 p53 Agonism Beta-lactamase Assay, Phase 3 (AID 2283593);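 note: cells exposed to compound for 16 h before reading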
Method in brief: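 HCT116 cells, 4000/well, dosed 5 h after plating by pin transfer (217-fold dilution from DMSO stock) and incubated 16 h at 37C, 5% CO2. Viability read as ATP luminescence with CellTiter-Glo after 30 min at room temperature.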

[4] = molecular target: Cellular tumor antigen p53 (Homo sapiens) (UniProt P04637); assay: TOX21_p53_BLA_p3_ratio: Tox21 HCT-116 p53 Agonism Beta-lactamase Assay, Ratio, Phase 3 (AID 2283596)
Method in brief: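 Cells were seeded at 4000/well, rested 5 h at 37C, then dosed with DMSO compound solutions (217-fold dilution) for 16 h. CCF4-AM substrate was loaded for 2 h at room temperature, and the 460/530 nm emission ratio was fitted for gain of signal versus DMSO.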

[5] = TOX21_p53_BLA_p4_viability: Viability Assessment in the Tox21 HCT-116 p53 Agonism Beta-lactamase Assay, Phase 4 (AID 2283597);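 note: hits lower the luminescence signal meaning cytotoxicity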
Method in brief: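 Cytotoxicity was inferred from loss of CellTiter-Glo luminescence. HCT116 cells had been dosed with compounds after 5 h plating, incubated 16 h at 37C and 5% CO2, and exposed to the CCF4-AM substrate for 2 h.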

[6] = molecular target: Cellular tumor antigen p53 (Homo sapiens) (UniProt P04637); assay: TOX21_p53_BLA_p4_ratio: Tox21 HCT-116 p53 Agonism Beta-lactamase Assay, Ratio, Phase 4 (AID 2283601)
Method in brief: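 HCT-116 p53 beta-lactamase reporter cells (4000/well) preincubated 5 h, then compound (217-fold dilution of DMSO stock) for 16 h at 37C. CCF4-AM substrate added 2 h at room temperature; 460/530 nm emission ratio fitted upward versus DMSO.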

Measured: outcome

CC(=O)Oc1ccc(C(=C2CCCCC2)c2ccc(OC(C)=O)cc2)cc1
inactive: [1] | [2] | [3] | [4] | [5] | [6]

From PubChem BioAssay (EPA / NIEHS)
